# ST2 inh: inhibitors of human ST2 (IL1RL1) binding to IL-33. Q01638. AlphaLISA ST2-Fc/biotin-IL-33 interaction, 1 h. inhibition, % for hits at 17 µM. 78,000 tested, 2.3% active. AID 1259354; in the data active means inhibition above about 30%
# Target sequence (Q01638 whole entry, looked up): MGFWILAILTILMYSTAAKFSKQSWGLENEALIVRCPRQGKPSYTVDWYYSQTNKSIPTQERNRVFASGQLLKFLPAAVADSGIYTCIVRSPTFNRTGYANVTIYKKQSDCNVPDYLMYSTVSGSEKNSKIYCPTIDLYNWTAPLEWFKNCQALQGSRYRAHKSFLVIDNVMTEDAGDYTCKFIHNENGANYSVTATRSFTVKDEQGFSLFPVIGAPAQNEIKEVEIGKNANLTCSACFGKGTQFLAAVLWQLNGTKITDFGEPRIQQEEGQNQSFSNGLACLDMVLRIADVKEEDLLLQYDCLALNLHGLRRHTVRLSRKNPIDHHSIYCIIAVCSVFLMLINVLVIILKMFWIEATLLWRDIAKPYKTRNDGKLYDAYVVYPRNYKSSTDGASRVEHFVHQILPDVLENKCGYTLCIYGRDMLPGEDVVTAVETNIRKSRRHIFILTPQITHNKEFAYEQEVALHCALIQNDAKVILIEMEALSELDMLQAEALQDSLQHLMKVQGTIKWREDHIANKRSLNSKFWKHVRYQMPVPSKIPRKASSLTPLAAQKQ
# The depositor's hits bear a star; i = inactive. The full list was thinned out, with hits kept by preference.
SMILES,ST2 inh
O=C1NN(c2ccc(Cl)c(Cl)c2)C(=O)/C1=C\c1ccc(-c2cccc(C(=O)O)c2)o1,i
COc1ccc(CNC(=O)CCC2CCCN(C(=O)c3c[nH]c4ccccc34)C2)c(OC)c1 (centres undefined),i
O=C1N=C(N2CCCC2)S/C1=C/c1cccc(O)c1,i
Cc1cc(CNC(=O)c2ocnc2C)c2[nH]c(-c3ccccc3)c(C)c2c1,i
CCCOc1ccc(NC(=O)c2ccc(OC)cc2)cc1,i
CC(N)=NS(=O)(=O)c1ccc(Cl)cc1,i
Cc1cccc(C)c1NC(=O)CSCc1ccc2c(c1)OCO2,i
CCNc1nc(C)c(C(=O)NC2CCCN(Cc3cccc(OC)c3)C2)s1 (centres undefined),i
OCCN=c1scc(-c2ccc(Br)cc2)n1-c1ccccc1,39%*
COc1ccc(OC)c(S(=O)(=O)NCc2ccc(C)cc2)c1,i
CN(C)c1ccc(/C=C/c2nc(=O)c3ccccc3o2)cc1,55%*
CN1CCN(c2nc3c(c(=O)n(C)c(=O)n3C)n2CCSc2nc3ccccc3o2)CC1,i
O=C(Nc1c[nH]c(=O)[nH]c1=O)c1ccc(Oc2ccc(C(=O)Nc3c[nH]c(=O)[nH]c3=O)cc2)cc1,36%*
COc1ccc(OC)c(C2C(C(=O)Nc3cc(C)ccn3)=C(C)NC3=C2C(=O)CCC3)c1 (centres undefined),i
COc1cc(C2C=C(c3ccc4c(c3)OCO4)Nc3ncnn32)cc(OC)c1OC (centres undefined),i
O=C(C1CCCN1S(=O)(=O)c1cccc2nsnc12)N1CCc2ccccc2C1 (centres undefined),i
COc1ccc(/C=C2\N=C(c3cccc(C)c3)OC2=O)c(OC)c1OC,48%*
Cn1c(=O)c2c(nc3n(CCCO)c(-c4ccc(F)cc4)cn23)n(C)c1=O,i
O=C1C=CC(=O)N1c1ccc(Sc2ccc(N3C(=O)C=CC3=O)cc2)cc1,i
Cc1nnc([C@H]2CCN(Cc3ccc4c(c3)OCO4)C2)o1,i
Cc1cc(C)cc(-n2nc3c(c2NC(=O)c2cccs2)CSC3)c1,i
CCCCNC(=O)NC(=O)c1c(C)cc(Cl)nc1Cl,i
CCOc1cccc(C(Nc2ccccn2)c2ccc3ccc(C)nc3c2O)c1O (centres undefined),i
CCOC(=O)c1c(C)n(CC)c2ccc(OC(=O)COc3ccc(OC)cc3)cc12,i
CCCNS(=O)(=O)c1ccc(OC)c(OC)c1,i
SMILES,ST2 inh
COc1ccccc1N1CCN(Cc2ccc(C(=O)O)cc2)CC1,i
Cc1ccc(Nc2nc(-c3ccc(F)cc3)cs2)cc1C,i
COc1ccc(-c2ncc(Cl)cn2)c2ccc(C)nc12,i
COc1ccc(-n2ncc3c(Nc4cccc(OC)c4)ncnc32)cc1,i
NC(=NS(=O)(=O)c1cccs1)c1ccccc1,i
O=C(Nc1nnc(N=Cc2ccc(F)cc2)s1)c1ccc(F)cc1,i
Oc1cccc(-c2nccc3ccccc23)c1,i
CCOC(=O)c1c(NC(=O)C(C)Oc2ccc(Cl)c(C)c2)sc(C(C)=O)c1C (centres undefined),i
C=CCOc1ccc(/C=C2/SC(=Nc3ccccc3)NC2=O)cc1OCC,37%*
CC(CN(C)c1nc(-c2cccnc2)nc2c1cnn2C)N1CCOCC1 (centres undefined),i
O=C(c1cc(CCc2ccccc2)no1)N1CCCC1c1nc2ccccc2s1 (centres undefined),i
Cc1noc(C)c1S(=O)(=O)NCc1ccccc1Cl,i
O=C(CCc1c[nH]c2ccccc12)N1CCC(CO)(Cc2cccc(C(F)(F)F)c2)CC1,i
O=C(Nc1ccc(Oc2ccccc2)cc1)c1coc(=O)c2ccccc12,i
CCOc1ccc(N=C(c2cccc([N+](=O)[O-])c2)N2CCOCC2)cc1,i
COc1ccc(C2C3=C(CC(C)(C)CC3=O)Nc3nc(SCc4ccccc4)nn32)cc1 (centres undefined),i
Cc1cnn(-c2csc(C(N)=O)c2)c1,i
Cc1ccc(-n2cccc2)cc1[N+](=O)[O-],31%*
CN=C(NS(=O)(=O)c1cc(C)ccc1C)c1ccccc1,i
CCC(C)NC(=O)C(NS(=O)(=O)c1cccs1)C(C)C (centres undefined),i
Cc1ccc(-c2nnc(CN3CCCC4(CNC(=O)O4)C3)o2)n1C (centres undefined),i
Clc1ccccc1-c1nc(-c2ccccc2)no1,i
CC12CCC3C1C(c1c(cc(O)c(C(=O)c4ccccc4)c1O)O2)C3(C)C (centres undefined),31%*
CC(=O)c1cccc(N2CN=c3s/c(=C\c4cccnc4)c(=O)n3C2)c1,i
O=C(Cn1nc(-c2ccccc2)ccc1=O)NCc1cccnc1,i
SMILES,ST2 inh
CCOC(=O)Cn1c(=O)n(-c2ccc(F)cc2)c2nc(-c3ccccc3OC(C)C)nc(C(N)=O)c21,i
COc1ccc(N2C(=O)S/C(=C\c3ccc(O)cc3)C2=O)cc1,i
CN(CC1CCN(CCc2ccc(Cl)cc2)CC1)C(=O)c1ccc(C(F)(F)F)cc1,i
Cc1ccc(C2(O)CCN(C(=O)CCn3cnnn3)CC2)nc1,i
COc1ccccc1NC(=O)Nc1ccc2n(c1=O)C[C@H]1C[C@@H]2CN(C(=O)Nc2ccc(C(C)=O)cc2)C1,i
O=C1C(=Cc2cccn2-c2ccccc2)C(=O)c2ccccc21,31%*
CC1CN(C(=O)c2cccc(F)c2)C(C)CN1C(=O)c1cccc(F)c1 (centres undefined),85%*
O=C(O)CCC(=O)N1N=C(c2ccccc2)CC1c1ccc(Cl)cc1 (centres undefined),i
COC(=O)C1=NNC2(C)C(=O)N(c3ccc(C)c(C)c3)C(=O)C12 (centres undefined),i
CCCN(CCC)CCCNC(=O)c1cc2cc3ccc(OC)cc3nc2o1,i
CCc1ccccc1NC(=O)c1ccc([N+](=O)[O-])cc1,i
CCN(C(=O)c1cc(-c2cnc(N)nc2)nc2c(C)cccc12)C1CCCCC1,i
CC(=O)N(C1=C(NC2CCCCC2)C(=O)c2ccccc2C1=O)c1ccc(F)c(F)c1,45%*
O=C(c1ccc2c(c1)C1C=CCC1C(c1ccc([N+](=O)[O-])cc1)N2)N1CCCCCC1 (centres undefined),40%*
Cc1ccc(Cl)cc1NC1=CC(=NS(=O)(=O)c2cccs2)c2ccccc2C1=O,56%*
Cc1[nH]cnc1-c1nccn1Cc1cccnc1,i
C[C@H]1[C@@H]2[C@H]3OC(=O)[C@@H](C)[C@@H]3CC[C@@]2(C)CC[C@@H]1NC(=O)C1CC1,i
O=C(CSCc1ccccc1)Nc1c(C(=O)Nc2ccccc2F)oc2ccccc12,i
O=C(CCn1cnc2ccccc2c1=O)N1CC(c2cccnc2)C1,i
N#Cc1cccc(NC(=O)N2C[C@@H]3C[C@H](C2)c2c(-c4cc5ccccc5s4)ccc(=O)n2C3)c1,i
COc1ccc(C2=NN(C(=O)CCC(=O)O)C(c3ccc(Cl)cc3)C2)cc1 (centres undefined),i
CCOC(=O)C1C(=O)C=C(c2ccc(F)cc2)CC1c1cc(OC)ccc1OC (centres undefined),i
CC1=NN(c2cccc(Br)c2)C(=O)/C1=C\c1ccc(N(C)C)cc1,i

# Source: PubChem
